# Test results: PubChem BioAssay AID2284073 (EPA ToxCast)
# Calls of active or inactive are those of the source. How the source made its calls: active means hit-call score of the fitted dose curve at least 0.9, where 1 is the maximum; inactive means score below 0.9.
# Target: human (CYP19A1), CYP19A1 (gene 1588) (UniProt P11511)
# Assay: ERF_TW_ENZ_hCYP19A1: Eurofins (ERF) Enzymatic CYP450 LeadHunter Assay for human (CYP19A1)
# Experimental: ERF_TW_ENZ_hCYP19A1 is a biochemical, single-readout assay that uses extracted gene-proteins in a cell-free assay. Measurements were taken 0.75 hour after chemical dosing in a 96-well plate. See CYP19A1 Human CYP450 Enzymatic Assay, Panlabs.ERF_TW_ENZ_hCYP19A1 is an assay component calculated from the ERF_TW_ENZ_hCYP19A1 assay. It is designed to measure enzyme activity using a type of enzyme reporter as detected by fluorescence intensity with spectrophotometry technology.Data from the assay component ERF_TW_ENZ_hCYP19A1 was analyzed at the assay endpoint, ERF_TW_ENZ_hCYP19A1, in the positive analysis fitting direction relative to DMSO as the negative control and baseline of activity. Using a type of enzyme reporter, loss-of-signal activity can be used to understand changes in enzymatic activity as they relate to gene CYP19A1. To generalize the intended target to other relatable targets, this assay endpoint is annotated to the cyp intended target family, where the subfamily is steroidogenesis-related.
# Human recombinant CYP450 19 plus P450 reductase, expressed in baculovirus infected insect BTI-TN-5B1-4 cells is used. Test compound and/or vehicle is preincubated with 4 nM enzyme in phosphate buffer pH 7.4 for 15 minutes at 37C. […] Determination of the amount of dibenzylfluorescein remaining is read spectrofluorimetrically. […]
# Chain of human (CYP19A1), CYP19A1 (gene 1588) (P11511 whole entry, looked up): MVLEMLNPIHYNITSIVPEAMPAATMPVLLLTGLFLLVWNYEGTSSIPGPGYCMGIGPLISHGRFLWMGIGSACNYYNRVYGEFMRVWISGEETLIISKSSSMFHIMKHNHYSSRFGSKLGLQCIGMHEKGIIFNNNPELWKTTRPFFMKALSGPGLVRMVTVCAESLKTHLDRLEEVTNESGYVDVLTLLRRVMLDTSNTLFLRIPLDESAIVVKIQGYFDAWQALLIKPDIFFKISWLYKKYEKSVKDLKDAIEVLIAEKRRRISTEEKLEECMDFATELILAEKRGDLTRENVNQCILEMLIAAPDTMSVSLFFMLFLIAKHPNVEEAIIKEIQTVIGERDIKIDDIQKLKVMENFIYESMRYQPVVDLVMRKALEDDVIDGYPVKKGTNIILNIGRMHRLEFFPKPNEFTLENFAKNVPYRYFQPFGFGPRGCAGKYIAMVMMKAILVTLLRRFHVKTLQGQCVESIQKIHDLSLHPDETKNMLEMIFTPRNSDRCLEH
row,SMILES,AC50
1,COc1cc(CCC(=O)CC(=O)CCc2ccc(O)c(OC)c2)ccc1O,5.05 µM (active)
